Measured values taken from PubChem BioAssay (EPA / NIEHS).
Results filed as inconclusive are left out. Activity calls are given as the source filed them. The calls were made as follows, unless noted: active = hit-call score of the fitted dose curve at least 0.9, where 1 is the maximum; inactive = score below 0.9.

Legend:
[1] = CCTE_Shafer_MEA_acute_firing_rate_mean: CCTE's Neural Acute Assay for Mean Firing Rate, Shafer Lab (AID 2284009);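 also: analyzed for loss of signal so actives lower firing rate relative to DMSO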
Method in brief: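 Spontaneous spiking of primary rat cortical networks, DIV 13/15, 37 C. Compound 0.03-40 uM, n ≥3 wells; 40 min baseline vs 40 min treated. Endpoint fitted in loss-of-signal direction against DMSO.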

[2] = CCTE_Shafer_MEA_acute_burst_number: CCTE's Neural Acute Assay for Single-Electrode Bursts, Shafer Lab (AID 2284013)
Method in brief: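 Burst totals were derived with adaptive spike detection (8x rms threshold) on filtered signals from rat cortical cultures; change relative to pre-treatment baseline after 40-min compound exposure (0.03-40 uM) was fitted in the negative direction against DMSO.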

[3] = CCTE_Shafer_MEA_acute_burst_duration_mean: CCTE's Neural Acute Assay for Mean Burst Duration, Shafer Lab (AID 2284014);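 also: hits are decreases in mean burst duration relative to DMSO controls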
Method in brief: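 Acute exposure of mature rat cortical networks (DIV 13 or 15) grown on microelectrode arrays to 0.03-40 uM compound. Mean burst duration compared with the 40-min pre-dose baseline over a 40-min post-dose recording at 37 C.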

[4] = CCTE_Shafer_MEA_acute_per_burst_spike_number_mean: CCTE's Neural Acute Assay for Average Number of Spikes Per Burst, Shafer Lab (AID 2284015);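 also: hits are decreases in mean spikes per burst versus baseline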
Method in brief: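 Primary rat cortical neurons on 48-well MEA plates, treated on DIV 13 or 15 at 0.03-40 uM. Spontaneous activity recorded 40 min before and 40 min after compound at 37 C; percent change in mean spikes per single-electrode burst per well, fitted in the loss direction versus DMSO.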

[5] = CCTE_Shafer_MEA_acute_interburst_interval_mean: CCTE's Neural Acute Assay for Mean Interburst Interval, Shafer Lab (AID 2284016);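 also: percent change of mean interburst interval versus each well's own pre-dose baseline; curves fitted for decrease in interburst interval relative to DMSO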
Method in brief: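 Primary rat cortical neurons on 16-electrode MEA wells were recorded 40 min at baseline on DIV 13 or 15, then 40 min after compound (0.03-40 uM), at 37 C. Value is percent change in mean interburst interval per well, DMSO as negative control.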

[6] = CCTE_Shafer_MEA_acute_burst_percentage_mean: CCTE's Neural Acute Assay for Percentage of Spikes in a Burst, Shafer Lab (AID 2284017);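 as to AC50: curve fitted for loss of signal so potency reflects decreased burst percentage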
Method in brief: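 Primary rat cortical neurons on 16-electrode MEA wells; 40 min baseline recorded at DIV 13 or 15, then 40 min after compound (0.03-40 uM) at 37 C. Well-mean fraction of spikes in single-electrode bursts; percent change from baseline, DMSO as negative control.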

[7] = CCTE_Shafer_MEA_acute_burst_percentage_std: CCTE's Neural Acute Assay for Standard Deviation of Burst Percentage, Shafer Lab (AID 2284018);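 also: fitted in the negative direction so actives lower burst percentage SD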
Method in brief: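 Primary rat cortical neurons on 16-electrode MEA wells were recorded 40 min at baseline (DIV 13 or 15), then 40 min after compound (0.03-40 uM), at 37 C. Well value is SD across electrodes of spikes-in-bursts/total spikes; endpoint is percent change, DMSO-referenced.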

[8] = CCTE_Shafer_MEA_acute_per_network_burst_spike_number_mean: CCTE's Neural Acute Assay for Average Number of Spikes in a Network Burst, Shafer Lab (AID 2284019);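 as to AC50: curve fitted for loss of signal so actives reduce spikes per network burst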
Method in brief: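 Acute exposure of rat primary cortical networks (DIV 13/15) on MEAs; adaptive spike detection at 8x rms noise, 37 C. Percent change in spikes per network burst after 40 min with compound (0.03-40 uM), negative direction vs DMSO.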

[9] = molecular target: Nucleoli Translocation, AR (gene 367) (UniProt P10275); experiment: UPITT_HCI_U2OS_AR_TIF2_Nucleoli_Antagonist: University of Pittsburgh U2OS Androgen Receptor-Transcriptional Intermediary Factor 2 (AR-TIF2) Antagonism High Content Imaging Assay for Nucleoli Translocation (AID 2283997; active = hit-call score of the fitted dose curve at least 0.9, where 1 is the maximum)
Method in brief: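 An antagonist-mode imaging screen: engineered U2OS (AR-RFP, TIF2-GFP) exposed to 20 uM compound, 0.2% DMSO. Activity reflects nucleolar red fluorescence change relative to DHT baseline.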

[10] = molecular target: Ratio of Nucleoli Translocation and Cytoplasm, AR (gene 367) (UniProt P10275); experiment: UPITT_HCI_U2OS_AR_TIF2_Nucleoli_Cytoplasm_Ratio_Antagonist: University of Pittsburgh U2OS Androgen Receptor-Transcriptional Intermediary Factor 2 (AR-TIF2) Antagonism High Content Imaging Assay for Ratio of Nucleoli Translocation and Cytoplasm (AID 2283999; active = hit-call score of the fitted dose curve at least 0.9, where 1 is the maximum;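 also: antagonists lower the DHT-driven ratio of nucleolar to cytoplasmic red signal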)
Method in brief: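 Compounds were added to U2OS cells carrying red-fluorescent AR and green-fluorescent TIF2, first at 20 uM, with hits confirmed in triplicate and titrated from 0.195 to 50 uM. Nucleolar versus cytoplasmic AR-RFP fluorescence was then quantified by imaging, with analysis relative to DHT.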

[11] = molecular target: Ratio of Nucleoli Translocation and Cytoplasm, AR (gene 367) (UniProt P10275); experiment: UPITT_HCI_U2OS_AR_TIF2_Nucleoli_Cytoplasm_Ratio_Agonist: University of Pittsburgh U2OS Androgen Receptor-Transcriptional Intermediary Factor 2 (AR-TIF2) Agonism High Content Imaging Assay for Ratio of Nucleoli Translocation and Cytoplasm (AID 2284000; active = hit-call score of the fitted dose curve at least 0.9, where 1 is the maximum;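 also: hits raise the red nucleolar to cytoplasm ratio above vehicle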)
Method in brief: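 Primary screen at 20 uM final (0.2% DMSO), then triplicate confirmation and dose-response from 0.195 to 50 uM final (0.5% DMSO). Cells: U2OS with AR-RFP and TIF2-GFP. Endpoint is the nucleoli/cytoplasm red-fluorescence ratio, gain-of-signal vs DMSO.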

[12] = molecular target: Nucleoli Translocation, AR (gene 367) (UniProt P10275); experiment: UPITT_HCI_U2OS_AR_TIF2_Nucleoli_Agonist: University of Pittsburgh U2OS Androgen Receptor-Transcriptional Intermediary Factor 2 (AR-TIF2) Agonism High Content Imaging Assay for Nucleoli Translocation (AID 2283998; active = hit-call score of the fitted dose curve at least 0.9, where 1 is the maximum)
Method in brief: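 RFP-AR / GFP-TIF2 cells; cpds diluted in serum-free medium; single-point screen 20 uM final (0.2% DMSO), actives confirmed in triplicate; conc-response 0.195–50 uM final (0.5% DMSO). Readout: nucleolar red fluorescence, positive direction vs DMSO.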

[13] = CCTE_Harrill_HTTr_Viability_MCF7: CCTE's 6-hour Cell Viability Assessment for the High-Throughput Transcriptomics (HTTr) Platform, in MCF-7 cells cultured in DMEM + 10% fetal bovine serum, Harrill Lab (AID 2284010)
Method in brief: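 Read-out is propidium iodide gain of signal by high-content imaging, reflecting membrane integrity loss. Measurements are taken 6 h after dosing, eight concentrations per chemical, with DMSO serving as baseline for bidirectional curve fitting.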

[14] = CCTE_Harrill_HTTr_Apoptosis_MCF7: CCTE's 6-hour Apoptosis Assessment for the High-Throughput Transcriptomics (HTTr) Platform, in MCF-7 cells cultured in DMEM + 10% fetal bovine serum, Harrill Lab (AID 2284011)
Method in brief: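 Read-out: CellEvent Caspase 3/7 Green signal by high content imaging, gain-of-signal indicating apoptosis. MCF-7 cells, DMEM + 10% FBS, eight-point dilution series, 6 h exposure. Curves fitted bidirectionally relative to DMSO negative control.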

[15] = CCTE_Harrill_HTTr_CellCount_MCF7: CCTE's Cell Proliferation Assessment for the High-Throughput Transcriptomics (HTTr) Platform, Harrill Lab (AID 2284012; active = hit-call score of the fitted dose curve at least 0.9, where 1 is the maximum;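 also: cells exposed to compound for six hours; intended direction is loss of nuclei count meaning fewer cells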)
Method in brief: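 Cell count served as viability reporter: loss of Hoechst-stained nuclei, counted by high content imaging, marks decreased growth or survival. Exposure was 6 h in MCF-7 cells across eight concentrations, with DMSO as baseline.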

[16] = molecular target: Retinoic acid receptor RXR-alpha (Homo sapiens) (UniProt P19793); experiment: TOX21_TR_RXR_BLA_Agonist_Followup_ratio: Tox21 Thyroid Hormone Receptor beta Retinoid X Receptor alpha (RXRa) Agonism Beta-lactamase (BLA) Follow-Up Assay, Ratio (AID 2283968; active = hit-call score of the fitted dose curve at least 0.9, where 1 is the maximum)
Method in brief: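 Cells were first allowed to attach for 5 h, after which compounds in DMSO were pinned at 11 concentrations and incubated 16 h at 37C. LiveBLAzer CCF4-AM substrate was then added for 2 h at room temperature before reading 460 and 530 nm fluorescence.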

[17] = TOX21_TR_RXR_BLA_Agonist_Followup_viability: Viability Assessment in the Tox21 Thyroid Hormone Receptor beta Retinoid X Receptor alpha (RXRa) Agonism Beta-lactamase (BLA) Follow-Up Assay (AID 2283970; active = hit-call score of the fitted dose curve at least 0.9, where 1 is the maximum)
Method in brief: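 Viability counter-screen run alongside the RXRa bla follow-up: HEK293T reporter cells were treated for 16h at 37C in stripped-serum medium, then ATP was quantified by luciferase-coupled CellTiter-Glo. Decreased signal relative to DMSO marked cytotoxicity.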

[18] = system: DIO1 (gene 1733); experiment: CCTE_GLTED_hDIO1: CCTE's human Deiodinase 1 (DIO1) Inhibition Assay, Great Lakes Toxicology and Ecology Division (GLTED) Lab (AID 2283987; active = hit-call score of the fitted dose curve at least 0.9, where 1 is the maximum;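 also: isolated human DIO1 enzyme in a cell-free setup rather than cells; enzyme activity read as free iodide liberated from substrate via Sandell-Kolthoff colorimetry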)
Method in brief: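 Steps: human DIO1 enzyme plus test chemical, 3 h incubation; free iodide then quantified in a second Sandell-Kolthoff step by absorbance. DMSO served as negative control and baseline.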

Measured: AC50

Retinoic acid receptor RXR-alpha (Homo sapiens), sequence (P19793 whole entry, looked up): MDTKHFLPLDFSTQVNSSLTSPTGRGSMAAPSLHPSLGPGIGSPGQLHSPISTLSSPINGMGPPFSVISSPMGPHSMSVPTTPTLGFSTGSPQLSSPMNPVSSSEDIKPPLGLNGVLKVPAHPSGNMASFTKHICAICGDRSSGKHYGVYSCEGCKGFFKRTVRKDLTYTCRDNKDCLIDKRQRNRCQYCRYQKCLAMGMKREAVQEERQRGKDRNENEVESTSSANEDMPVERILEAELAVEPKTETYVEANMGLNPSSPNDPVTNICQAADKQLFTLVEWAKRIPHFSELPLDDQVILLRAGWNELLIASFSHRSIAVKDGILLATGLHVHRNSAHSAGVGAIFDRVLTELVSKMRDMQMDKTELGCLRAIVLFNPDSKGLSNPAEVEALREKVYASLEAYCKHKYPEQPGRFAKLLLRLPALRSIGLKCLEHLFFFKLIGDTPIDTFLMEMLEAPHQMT
Nucleoli Translocation, AR (gene 367), sequence (P10275 whole entry, looked up): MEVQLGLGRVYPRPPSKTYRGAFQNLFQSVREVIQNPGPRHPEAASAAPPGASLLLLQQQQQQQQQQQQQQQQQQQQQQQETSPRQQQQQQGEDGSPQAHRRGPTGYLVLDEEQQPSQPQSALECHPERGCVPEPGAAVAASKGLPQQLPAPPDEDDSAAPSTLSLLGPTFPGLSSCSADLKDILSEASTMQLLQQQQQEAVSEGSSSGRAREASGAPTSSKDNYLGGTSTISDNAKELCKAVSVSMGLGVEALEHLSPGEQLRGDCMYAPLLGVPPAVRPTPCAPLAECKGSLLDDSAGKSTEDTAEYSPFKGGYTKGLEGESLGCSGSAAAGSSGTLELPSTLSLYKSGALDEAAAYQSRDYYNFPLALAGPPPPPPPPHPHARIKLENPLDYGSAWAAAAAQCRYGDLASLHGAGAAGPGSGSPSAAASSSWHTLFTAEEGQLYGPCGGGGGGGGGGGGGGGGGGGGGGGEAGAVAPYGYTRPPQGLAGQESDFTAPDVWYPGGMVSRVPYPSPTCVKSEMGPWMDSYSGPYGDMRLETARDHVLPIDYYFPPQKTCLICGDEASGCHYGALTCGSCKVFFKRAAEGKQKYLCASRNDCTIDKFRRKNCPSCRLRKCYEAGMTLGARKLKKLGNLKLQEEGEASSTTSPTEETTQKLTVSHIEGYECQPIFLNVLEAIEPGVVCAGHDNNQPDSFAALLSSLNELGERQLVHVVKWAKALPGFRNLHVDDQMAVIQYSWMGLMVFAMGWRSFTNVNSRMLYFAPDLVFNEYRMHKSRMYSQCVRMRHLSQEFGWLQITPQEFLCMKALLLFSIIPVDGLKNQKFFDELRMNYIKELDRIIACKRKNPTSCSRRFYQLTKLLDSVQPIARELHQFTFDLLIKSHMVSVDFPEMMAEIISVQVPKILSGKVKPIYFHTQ
Ratio of Nucleoli Translocation and Cytoplasm, AR (gene 367), sequence (P10275 whole entry, looked up): as above

CCOC(=O)C(C#N)=C(c1ccccc1)c1ccccc1
inactive: [1] | [2] | [3] | [4] | [5] | [6] | [7] | [8]

CCCCC1CCC(O)CC1 (stereo not drawn)
inactive: [9] | [10] | [11]

BrCc1cccc(Oc2ccccc2)c1
inactive: [9] | [12] | [10] | [11]

COCCc1ccc(OCC(O)CNC(C)C)cc1 (stereo not drawn)
inactive: [1] | [13] | [14] | [15] | [2] | [3] | [4] | [5] | [6] | [7] | [8]

Cc1cc(C)nc(NS(=O)(=O)c2ccc(N)cc2)n1
inactive: [16] | [17] | [13] | [14]

OCc1cccc(Oc2ccccc2)c1
inactive: [9] | [10] | [11] | [13] | [14]

N[C@@H](Cc1cc(I)c(Oc2cc(I)c(O)c(I)c2)c(I)c1)C(=O)O
inactive: [16] | [17] | [13] | [14] | [15]

CCOc1ccc(N=Nc2ccc(C=Cc3ccc(N=Nc4ccc(OCC)cc4)cc3S(=O)(=O)O)c(S(=O)(=O)O)c2)cc1
active: [18] 0.72 µM

C[C@H](CCC(=O)NCC(=O)O)[C@H]1CC[C@H]2[C@@H]3[C@H](O)C[C@@H]4C[C@H](O)CC[C@]4(C)[C@H]3C[C@H](O)[C@]12C
inactive: [16] | [17] | [13] | [14]

Oc1ccc2cc(SSc3ccc4cc(O)ccc4c3)ccc2c1
active: [18] 2.62 µM

CC1CCC(C(C)C)C(O)C1 (stereo not drawn)
inactive: [9] | [10] | [13] | [14]

CCOC(=O)[C@@H](C)Oc1ccc(Oc2nc3ccc(Cl)cc3o2)cc1
inactive: [9] | [12] | [10] | [11] | [13] | [14]

CC(=O)C1(C)CC2=C(CCCC2(C)C)CC1C (stereo not drawn)
inactive: [9] | [12] | [10] | [11] | [13] | [14]

CCCCCCCCCCCCCCN(CCO)CCO
active: [18] 30.6 µM

Nc1ccc(N)c2c1C(=O)c1ccccc1C2=O
inactive: [9] | [12] | [10] | [11]

C[C@H]1O[C@@H](O[C@H]2[C@@H](O)C[C@H](O[C@H]3[C@@H](O)C[C@H](O[C@H]4CC[C@@]5(C)[C@H](CC[C@@H]6[C@@H]5C[C@@H](O)[C@]5(C)[C@@H](C7=CC(=O)OC7)CC[C@]65O)C4)O[C@@H]3C)O[C@@H]2C)C[C@H](O)[C@@H]1O
inactive: [9] | [10] | [13] | [14]

CCCCCCCCC=CCCCCCCCC1=NCCN1CCO
active: [18] 36.3 µM | [9] 93 µM | [12] 13.3 µM | [11] 13.7 µM
inactive: [10]

CC1(C)CCC[C@]2(C)[C@H]3CCO[C@]3(C)CC[C@@H]12
inactive: [1] | [2] | [3] | [4] | [5] | [6] | [7] | [8]

CC(CN=Cc1ccccc1O)N=Cc1ccccc1O (stereo not drawn)
active: [4] 15 µM | [8] 15 µM
inactive: [1] | [13] | [14] | [15] | [2] | [3] | [5] | [6] | [7]

CC(=O)O[C@@H]1CC2CCC1(C)C2(C)C (stereo partly drawn)
inactive: [9] | [13] | [14]

CCCCC(CC)COC(=O)c1ccc(O)cc1 (stereo not drawn)
active: [18] 85.4 µM

CC(=O)Nc1ccc(C(=O)CCl)cc1
active: [17] 69.1 µM
inactive: [13] | [14] | [15]

CC(C)CCCCCCc1ccc(OCCOCCO)cc1
inactive: [9] | [10]

Cc1ccc(S(=O)(=O)Oc2ccc(N=Nc3ccc(-c4ccc(N=Nc5c(O)ccc6cc(S(=O)(=O)O)cc(S(=O)(=O)O)c56)c(C)c4)cc3C)cc2)cc1
inactive: [9] | [12] | [10] | [11]

CCCCCCC(CO)CCCC (stereo not drawn)
inactive: [2] | [3] | [4] | [7]
active: [1] 5.36 µM | [5] 15 µM | [6] 4.14 µM | [8] 0.0509 µM

O=Cc1ccccc1S(=O)(=O)O
inactive: [16] | [17]

CC(=O)O[C@H]1C[C@@H]2CC[C@@]1(C)C2(C)C
inactive: [9] | [10]

CCc1ccc(O)cc1
inactive: [9] | [13] | [14] | [15]

CCc1cc(Cc2cc(CC)cc(C(C)(C)C)c2O)c(O)c(C(C)(C)C)c1
active: [9] 62.2 µM | [12] 77.1 µM | [10] 50 µM | [11] 91.2 µM
inactive: [13] | [14]

OCCCCC(O)CO (stereo not drawn)
inactive: [16]

CC(C)CCCCCCCCCCCCCCC(=O)O
inactive: [13] | [14]
active: [18] 72.8 µM

CCCCCCCCSCCO
inactive: [12] | [11]
active: [9] 59 µM
